Here are results for one sequence from paper PMC7862700, “An all-to-all approach to the identification of sequence-specific readers for epigenetic DNA modifications on cytosine”.

Holding throughout (assay): DAPPL (digital affinity profiling via proximity ligation, sequencing); 10 mM Tris-HCl pH 7.5, 50 mM NaCl, 1 mM DTT, 4% glycerol, room temperature, 30 min; GST-TFs on glutathione beads, 16-mer random dsDNA library, 0.1% formaldehyde crosslink after washing; high values mean tight binding
One experiment has as its target T1, FEV (Homo sapiens, UniProt Q99581 1-238).
T1 sequence: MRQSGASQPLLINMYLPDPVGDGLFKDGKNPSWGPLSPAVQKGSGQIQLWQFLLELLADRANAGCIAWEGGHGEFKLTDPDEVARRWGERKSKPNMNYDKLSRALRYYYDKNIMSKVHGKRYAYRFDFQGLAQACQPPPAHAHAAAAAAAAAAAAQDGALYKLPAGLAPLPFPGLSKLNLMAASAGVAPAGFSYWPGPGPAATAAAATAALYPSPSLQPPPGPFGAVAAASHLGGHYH
As to conditions: protein: recombinant; tags: N-terminal GST; dsDNA, one strand shown. An outline of the steps: (§1)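 Human transcription factors carrying a GST fusion were produced in yeast, bound to glutathione beads, tagged with DNA barcodes and pooled together with a tag-only sample. Each pool was held with 200 nmole of a random double-stranded 16-mer DNA library in Tris/NaCl/DTT/glycerol buffer for 30 min at room temperature, then washed, crosslinked in 0.1% formaldehyde, proximity-ligated with BsaI/T4 ligase (1 h, 37 °C), PCR-amplified and sequenced on an Illumina NextSeq500. Binding signal is the read frequency of each hexamer for a given factor divided by its frequency in the tag-only sample.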

For the next experiment, the target named is ETV5 (Homo sapiens, UniProt P41161 1-510). Particulars: protein: recombinant; tags: N-terminal GST; dsDNA, one strand shown. An outline of the steps: as §1
In the next experiment the target is HSF1 (Homo sapiens, UniProt Q00613 1-529). As to conditions: protein: recombinant; tags: N-terminal GST; chain copies: 3; dsDNA, one strand shown. An outline of the steps:
as §1

The target of another experiment is T2, SPIC (Homo sapiens, UniProt Q8N5J4 1-248).
T2 sequence: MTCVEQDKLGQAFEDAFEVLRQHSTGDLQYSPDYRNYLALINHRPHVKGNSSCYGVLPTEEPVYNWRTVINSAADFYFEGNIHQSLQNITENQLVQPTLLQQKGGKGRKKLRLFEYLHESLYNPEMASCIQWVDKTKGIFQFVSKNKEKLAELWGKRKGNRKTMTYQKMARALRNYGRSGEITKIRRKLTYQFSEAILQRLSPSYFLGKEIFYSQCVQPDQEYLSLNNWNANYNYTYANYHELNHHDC
As to conditions: protein: recombinant; tags: N-terminal GST; dsDNA, one strand shown. The method, boiled down:
as §1

The next experiment addresses ELF4 (Homo sapiens, UniProt Q99607 1-663). Particulars: protein: recombinant; tags: N-terminal GST; dsDNA, one strand shown. The method, boiled down: as §1
A further experiment concerns the target T3, ELK4 (Homo sapiens, UniProt P28324-2 1-405).
T3 sequence: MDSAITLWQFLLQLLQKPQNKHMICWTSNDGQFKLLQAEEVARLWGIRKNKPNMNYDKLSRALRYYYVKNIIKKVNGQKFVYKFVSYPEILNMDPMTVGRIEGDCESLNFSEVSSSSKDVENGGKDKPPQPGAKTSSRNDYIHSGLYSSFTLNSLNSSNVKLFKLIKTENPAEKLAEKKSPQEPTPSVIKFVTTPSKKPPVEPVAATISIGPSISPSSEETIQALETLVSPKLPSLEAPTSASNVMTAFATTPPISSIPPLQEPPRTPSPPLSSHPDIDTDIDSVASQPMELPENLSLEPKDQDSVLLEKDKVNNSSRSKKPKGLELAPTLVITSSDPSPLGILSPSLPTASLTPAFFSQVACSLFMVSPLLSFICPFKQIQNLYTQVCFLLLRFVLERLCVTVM
Particulars: protein: recombinant; tags: N-terminal GST; dsDNA, one strand shown. An outline of the steps:
as §1

The next experiment addresses T4, ETV2 (Homo sapiens, UniProt O00321 1-342).
T4 sequence: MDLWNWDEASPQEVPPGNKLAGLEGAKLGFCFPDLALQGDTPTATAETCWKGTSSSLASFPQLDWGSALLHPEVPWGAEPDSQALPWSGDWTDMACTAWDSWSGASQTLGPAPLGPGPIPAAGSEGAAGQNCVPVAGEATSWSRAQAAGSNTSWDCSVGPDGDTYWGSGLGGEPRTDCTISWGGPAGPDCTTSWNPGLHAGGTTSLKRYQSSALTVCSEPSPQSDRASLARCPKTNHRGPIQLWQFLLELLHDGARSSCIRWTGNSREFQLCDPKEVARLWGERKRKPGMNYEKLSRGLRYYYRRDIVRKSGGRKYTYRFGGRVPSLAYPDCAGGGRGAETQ
As to conditions: protein: recombinant; tags: N-terminal GST; dsDNA, one strand shown. The method, boiled down: as §1

The target in a further experiment is T5, ELF3 (Homo sapiens, UniProt P78545 1-371).
T5 sequence: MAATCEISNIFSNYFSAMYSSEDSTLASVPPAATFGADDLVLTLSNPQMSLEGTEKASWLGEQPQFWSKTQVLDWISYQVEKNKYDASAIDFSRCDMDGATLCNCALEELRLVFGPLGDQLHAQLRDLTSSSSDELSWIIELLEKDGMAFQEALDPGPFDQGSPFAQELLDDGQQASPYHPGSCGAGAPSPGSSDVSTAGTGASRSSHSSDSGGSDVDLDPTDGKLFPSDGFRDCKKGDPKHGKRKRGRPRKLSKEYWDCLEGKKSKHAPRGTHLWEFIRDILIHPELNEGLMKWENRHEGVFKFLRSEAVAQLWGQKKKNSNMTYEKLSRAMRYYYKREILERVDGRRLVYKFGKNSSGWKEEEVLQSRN
Particulars: protein: recombinant; tags: N-terminal GST; dsDNA, one strand shown. An outline of the steps:
as §1

In the next experiment the target is CRX (Homo sapiens, UniProt O43186 1-299). Particulars: protein: recombinant; tags: N-terminal GST; dsDNA, one strand shown. An outline of the steps: as §1
The target in another experiment is ETV1 (Homo sapiens, UniProt P50549 1-477). Particulars: protein: recombinant; tags: N-terminal GST; dsDNA, one strand shown. The method, boiled down:
as §1

Another experiment deals with T6, ERF (Homo sapiens, UniProt P50548 1-548).
T6 sequence: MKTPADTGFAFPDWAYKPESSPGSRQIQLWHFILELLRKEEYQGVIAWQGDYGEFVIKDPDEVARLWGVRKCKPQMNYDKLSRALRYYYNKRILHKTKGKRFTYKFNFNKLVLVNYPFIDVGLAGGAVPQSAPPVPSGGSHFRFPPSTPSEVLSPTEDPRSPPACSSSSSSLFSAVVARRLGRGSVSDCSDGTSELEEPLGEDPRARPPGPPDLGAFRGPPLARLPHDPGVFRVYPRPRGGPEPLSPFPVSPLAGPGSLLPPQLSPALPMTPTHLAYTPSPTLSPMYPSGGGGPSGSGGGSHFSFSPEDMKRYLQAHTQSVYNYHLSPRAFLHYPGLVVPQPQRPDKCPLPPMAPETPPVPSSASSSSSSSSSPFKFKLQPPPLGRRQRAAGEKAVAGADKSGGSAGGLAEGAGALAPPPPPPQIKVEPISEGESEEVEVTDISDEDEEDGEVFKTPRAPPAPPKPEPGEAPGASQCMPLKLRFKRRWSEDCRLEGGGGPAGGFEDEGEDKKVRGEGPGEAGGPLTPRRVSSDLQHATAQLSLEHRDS
Particulars: protein: recombinant; tags: N-terminal GST; dsDNA, one strand shown. An outline of the steps: as §1

In a further experiment the target is T7, ETV3L (Homo sapiens, UniProt Q6ZN32 1-361).
T7 sequence: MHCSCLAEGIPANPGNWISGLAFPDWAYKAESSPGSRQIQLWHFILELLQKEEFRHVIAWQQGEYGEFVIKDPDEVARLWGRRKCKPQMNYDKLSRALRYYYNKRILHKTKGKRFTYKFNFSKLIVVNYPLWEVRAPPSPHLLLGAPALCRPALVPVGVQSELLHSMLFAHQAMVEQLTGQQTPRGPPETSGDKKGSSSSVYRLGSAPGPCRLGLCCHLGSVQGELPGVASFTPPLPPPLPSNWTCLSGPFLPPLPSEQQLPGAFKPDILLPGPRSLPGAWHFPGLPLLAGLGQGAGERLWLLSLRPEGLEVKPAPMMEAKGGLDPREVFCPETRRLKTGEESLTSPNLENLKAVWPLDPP
As to conditions: protein: recombinant; tags: N-terminal GST; dsDNA, one strand shown. An outline of the steps:
as §1

A further experiment addresses T8, ETS2 (Homo sapiens, UniProt P15036 1-469).
T8 sequence: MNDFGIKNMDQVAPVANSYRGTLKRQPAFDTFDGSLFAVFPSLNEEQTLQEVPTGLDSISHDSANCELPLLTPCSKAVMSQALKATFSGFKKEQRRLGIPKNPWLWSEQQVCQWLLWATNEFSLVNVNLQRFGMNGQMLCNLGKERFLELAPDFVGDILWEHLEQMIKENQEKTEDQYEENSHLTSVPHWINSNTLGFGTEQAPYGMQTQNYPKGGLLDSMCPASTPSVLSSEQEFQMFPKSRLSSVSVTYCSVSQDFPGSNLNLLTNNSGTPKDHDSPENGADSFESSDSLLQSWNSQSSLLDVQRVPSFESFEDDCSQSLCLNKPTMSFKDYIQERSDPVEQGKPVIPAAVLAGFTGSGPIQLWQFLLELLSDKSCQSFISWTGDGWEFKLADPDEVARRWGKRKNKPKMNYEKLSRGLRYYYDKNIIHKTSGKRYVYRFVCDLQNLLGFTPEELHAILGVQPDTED
Particulars: protein: recombinant; tags: N-terminal GST; dsDNA, one strand shown. An outline of the steps:
as §1

In a further experiment the target is T9, SPDEF (Homo sapiens, UniProt O95238 1-335).
T9 sequence: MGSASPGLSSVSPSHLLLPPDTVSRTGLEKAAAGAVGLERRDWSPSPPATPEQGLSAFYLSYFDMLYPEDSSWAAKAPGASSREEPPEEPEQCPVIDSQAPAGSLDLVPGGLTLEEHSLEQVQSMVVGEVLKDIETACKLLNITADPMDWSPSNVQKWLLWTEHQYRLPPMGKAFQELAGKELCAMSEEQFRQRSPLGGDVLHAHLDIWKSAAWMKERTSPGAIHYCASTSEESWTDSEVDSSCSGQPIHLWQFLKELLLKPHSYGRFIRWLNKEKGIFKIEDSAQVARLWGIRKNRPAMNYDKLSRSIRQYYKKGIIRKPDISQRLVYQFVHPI
As to conditions: protein: recombinant; tags: N-terminal GST; dsDNA, one strand shown. The method, boiled down:
as §1

The next experiment deals with T10, ETV7 (Homo sapiens, UniProt Q9Y603 1-341).
T10 sequence: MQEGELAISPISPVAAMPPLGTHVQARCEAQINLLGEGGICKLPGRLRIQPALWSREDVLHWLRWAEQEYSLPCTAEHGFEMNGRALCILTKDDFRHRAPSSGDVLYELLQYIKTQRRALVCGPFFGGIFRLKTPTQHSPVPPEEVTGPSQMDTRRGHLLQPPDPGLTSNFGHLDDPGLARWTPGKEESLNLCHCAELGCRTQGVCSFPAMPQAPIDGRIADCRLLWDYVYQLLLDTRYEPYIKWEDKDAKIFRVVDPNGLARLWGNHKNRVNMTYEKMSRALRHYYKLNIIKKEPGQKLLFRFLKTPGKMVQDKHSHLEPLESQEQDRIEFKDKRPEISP
As to conditions: protein: recombinant; tags: N-terminal GST; dsDNA, one strand shown. An outline of the steps:
as §1

Another experiment has as its target T11, ELF5 (Homo sapiens, UniProt Q9UKW6-2 1-255).
T11 sequence: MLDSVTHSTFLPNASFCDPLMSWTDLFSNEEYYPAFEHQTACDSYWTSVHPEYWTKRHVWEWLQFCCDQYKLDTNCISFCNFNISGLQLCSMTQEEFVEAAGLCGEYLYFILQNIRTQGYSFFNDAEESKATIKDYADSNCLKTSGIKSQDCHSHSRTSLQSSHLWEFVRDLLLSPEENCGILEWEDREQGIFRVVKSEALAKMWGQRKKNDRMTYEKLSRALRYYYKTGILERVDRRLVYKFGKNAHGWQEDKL
Particulars: protein: recombinant; tags: N-terminal GST; dsDNA, one strand shown. The method, boiled down:
as §1

For the next experiment, the target named is T12, ETV3 (Homo sapiens, UniProt P41162-2 1-143).
T12 sequence: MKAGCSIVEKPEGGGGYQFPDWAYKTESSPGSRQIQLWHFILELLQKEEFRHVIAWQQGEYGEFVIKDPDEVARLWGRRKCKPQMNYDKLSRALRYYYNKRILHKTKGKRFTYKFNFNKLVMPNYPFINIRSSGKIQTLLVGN
As to conditions: protein: recombinant; tags: N-terminal GST; dsDNA, one strand shown. The method, boiled down:
as §1

In another experiment the target is ETV6 (Homo sapiens, UniProt P41212 1-452). As to conditions: protein: recombinant; tags: N-terminal GST; dsDNA, one strand shown. The method, boiled down: as §1
Chain of ETV6 (P41212 whole entry): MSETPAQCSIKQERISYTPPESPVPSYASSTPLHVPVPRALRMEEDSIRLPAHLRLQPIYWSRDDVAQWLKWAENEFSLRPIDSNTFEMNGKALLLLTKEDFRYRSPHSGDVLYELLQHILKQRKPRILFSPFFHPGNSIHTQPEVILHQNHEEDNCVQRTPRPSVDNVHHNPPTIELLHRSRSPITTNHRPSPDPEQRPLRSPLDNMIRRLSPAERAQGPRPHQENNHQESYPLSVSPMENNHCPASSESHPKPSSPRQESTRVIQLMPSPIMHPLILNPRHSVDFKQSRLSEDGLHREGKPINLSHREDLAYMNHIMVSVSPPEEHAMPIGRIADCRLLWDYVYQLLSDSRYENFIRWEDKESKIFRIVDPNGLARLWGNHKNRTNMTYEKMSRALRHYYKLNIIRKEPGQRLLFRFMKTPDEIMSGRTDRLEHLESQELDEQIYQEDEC

Chain of HSF1 (Q00613 whole entry): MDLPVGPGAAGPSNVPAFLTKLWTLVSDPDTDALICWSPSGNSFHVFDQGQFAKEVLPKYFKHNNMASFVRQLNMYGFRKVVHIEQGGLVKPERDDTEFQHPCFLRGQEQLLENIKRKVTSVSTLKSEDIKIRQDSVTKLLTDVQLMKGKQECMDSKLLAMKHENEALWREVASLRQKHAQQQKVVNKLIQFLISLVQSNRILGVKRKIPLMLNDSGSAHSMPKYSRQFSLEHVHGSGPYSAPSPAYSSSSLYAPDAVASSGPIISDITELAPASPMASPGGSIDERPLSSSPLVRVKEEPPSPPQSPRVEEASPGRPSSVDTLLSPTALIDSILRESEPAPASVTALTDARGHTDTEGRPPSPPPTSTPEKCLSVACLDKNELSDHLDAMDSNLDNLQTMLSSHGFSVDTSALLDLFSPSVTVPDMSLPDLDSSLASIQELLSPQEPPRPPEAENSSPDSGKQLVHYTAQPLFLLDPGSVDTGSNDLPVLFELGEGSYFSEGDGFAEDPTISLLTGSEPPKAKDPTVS
Chain of CRX (O43186 whole entry): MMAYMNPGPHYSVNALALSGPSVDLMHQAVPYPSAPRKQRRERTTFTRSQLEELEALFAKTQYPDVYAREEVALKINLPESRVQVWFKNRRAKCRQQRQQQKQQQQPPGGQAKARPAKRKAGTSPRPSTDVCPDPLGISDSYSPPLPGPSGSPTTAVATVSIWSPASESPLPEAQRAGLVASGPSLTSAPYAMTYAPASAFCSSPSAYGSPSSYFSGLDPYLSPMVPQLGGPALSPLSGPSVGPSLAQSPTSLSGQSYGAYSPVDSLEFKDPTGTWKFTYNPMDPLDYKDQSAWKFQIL
Chain of ELF4 (Q99607 whole entry): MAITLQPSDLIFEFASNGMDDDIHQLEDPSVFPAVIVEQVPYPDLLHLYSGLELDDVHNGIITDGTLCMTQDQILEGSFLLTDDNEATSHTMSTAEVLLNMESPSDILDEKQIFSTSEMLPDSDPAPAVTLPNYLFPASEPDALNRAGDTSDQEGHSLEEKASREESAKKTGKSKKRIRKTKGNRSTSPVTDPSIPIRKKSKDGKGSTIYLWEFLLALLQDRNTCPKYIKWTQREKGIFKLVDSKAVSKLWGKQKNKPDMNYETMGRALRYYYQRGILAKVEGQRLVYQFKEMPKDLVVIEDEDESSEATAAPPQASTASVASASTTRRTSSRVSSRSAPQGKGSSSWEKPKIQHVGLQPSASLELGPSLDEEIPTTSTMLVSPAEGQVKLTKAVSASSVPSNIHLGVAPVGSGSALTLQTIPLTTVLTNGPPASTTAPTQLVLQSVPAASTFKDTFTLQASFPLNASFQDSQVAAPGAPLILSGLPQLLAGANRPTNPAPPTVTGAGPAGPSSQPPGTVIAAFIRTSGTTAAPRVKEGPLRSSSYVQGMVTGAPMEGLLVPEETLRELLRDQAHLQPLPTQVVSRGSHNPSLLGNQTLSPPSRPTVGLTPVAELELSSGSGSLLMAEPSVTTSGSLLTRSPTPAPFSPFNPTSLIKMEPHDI
Chain of ETV1 (P50549 whole entry): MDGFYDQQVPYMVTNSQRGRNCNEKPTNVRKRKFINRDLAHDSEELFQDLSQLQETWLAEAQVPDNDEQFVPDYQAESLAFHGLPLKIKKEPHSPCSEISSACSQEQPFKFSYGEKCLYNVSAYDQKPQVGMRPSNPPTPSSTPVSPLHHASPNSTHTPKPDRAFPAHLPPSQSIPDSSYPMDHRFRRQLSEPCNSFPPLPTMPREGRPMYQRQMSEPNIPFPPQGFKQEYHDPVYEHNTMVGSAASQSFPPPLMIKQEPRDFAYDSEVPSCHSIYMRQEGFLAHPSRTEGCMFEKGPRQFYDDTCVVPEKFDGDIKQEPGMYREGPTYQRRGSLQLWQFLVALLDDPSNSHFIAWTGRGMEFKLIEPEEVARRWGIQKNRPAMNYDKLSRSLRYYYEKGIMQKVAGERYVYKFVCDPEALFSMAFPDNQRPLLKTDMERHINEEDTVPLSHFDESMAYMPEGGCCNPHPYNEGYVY
Chain of ETV5 (P41161 whole entry): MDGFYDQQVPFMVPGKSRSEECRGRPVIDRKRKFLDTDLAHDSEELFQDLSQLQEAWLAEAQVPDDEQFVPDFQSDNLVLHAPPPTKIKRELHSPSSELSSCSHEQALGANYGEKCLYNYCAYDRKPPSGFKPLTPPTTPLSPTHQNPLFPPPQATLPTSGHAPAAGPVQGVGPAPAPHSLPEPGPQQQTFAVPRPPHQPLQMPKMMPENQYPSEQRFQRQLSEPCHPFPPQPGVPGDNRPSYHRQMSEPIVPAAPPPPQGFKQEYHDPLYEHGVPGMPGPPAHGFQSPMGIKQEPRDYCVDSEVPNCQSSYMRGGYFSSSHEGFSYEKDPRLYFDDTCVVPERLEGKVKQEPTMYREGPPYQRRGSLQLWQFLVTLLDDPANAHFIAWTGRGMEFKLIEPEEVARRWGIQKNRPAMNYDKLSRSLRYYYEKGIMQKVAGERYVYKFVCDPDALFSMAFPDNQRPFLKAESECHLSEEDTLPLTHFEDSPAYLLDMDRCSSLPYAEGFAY

With TCATCT, the binding signal in the experiment with FEV was 1.08 fold enrichment (6-mer frequency, TF over GST control); with ETV5, 1.19 fold enrichment (6-mer frequency, TF over GST control); with HSF1, 1.44 fold enrichment (6-mer frequency, TF over GST control); with SPIC, 1.32 fold enrichment (6-mer frequency, TF over GST control); in the experiment with ELF4, 1.18 fold enrichment (6-mer frequency, TF over GST control); with ELK4 it was 1.59 fold enrichment (6-mer frequency, TF over GST control). The binding signal with ETV2 was 1.38 fold enrichment (6-mer frequency, TF over GST control); in the experiment with ELF3, 1.37 fold enrichment (6-mer frequency, TF over GST control); with CRX, 1.5 fold enrichment (6-mer frequency, TF over GST control); with ETV1, 1.15 fold enrichment (6-mer frequency, TF over GST control); with ERF, 1.21 fold enrichment (6-mer frequency, TF over GST control); with ETV3L, 1.22 fold enrichment (6-mer frequency, TF over GST control). Also, the binding signal with ETS2 was 1.2 fold enrichment (6-mer frequency, TF over GST control); with SPDEF, 1.07 fold enrichment (6-mer frequency, TF over GST control); with ETV7, 1.14 fold enrichment (6-mer frequency, TF over GST control); in the experiment with ELF5 it was 1.17 fold enrichment (6-mer frequency, TF over GST control); with ETV3, 1.19 fold enrichment (6-mer frequency, TF over GST control); in the experiment with ETV6, 1.22 fold enrichment (6-mer frequency, TF over GST control).
